# TDP1 cell CPT – qHTS for Inhibitors of human tyrosyl-DNA phosphodiesterase 1 (TDP1): qHTS in cells in presence of CPT; chicken DT40 Tdp1-/-;hTDP1 cells + 20 nM CPT, ATP luminescence, 48 h; actives 12% (n = 420,000); AID 686979, 2013; Potency, µM (titrated, usually from 46.2 µM), without a hit: at the highest dose activity change, negative = growth inhibition, usual class: inhibitors; also: potency is read from the fitted curve at half-maximal effect; nearly all actives have a fitted effect of over 55% in size
#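 Chicken DT40 Tdp1-/- cells complemented with human TDP1, 400 cells/well, exposed to compounds plus 20 nM camptothecin for at least 48 h at 37 C; viability read as ATP content by CellTiter-Glo luminescence.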
# HT1080NT lethal – qHTS for induction of synthetic lethality in tumor cells producing 2HG: qHTS for the HT-1080-NT fibrosarcoma cell line | HT-1080-NT fibrosarcoma viability, CellTiter-Glo ATP luminescence, 48 h | Potency, µM (doses to about 46.1 µM), for inactives: at the top dose activity, negative = less viability, hits mostly cytotoxic | actives 1.6% (n = 360,000) | AID 686970, 2013;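 also: NT is the 2HG producing partner of a matched IDH1 knockdown line; potency is read from the fitted curve at half-maximal effect; 0% = DMSO-treated cells and -100% = media-only wells without cells; nearly all actives have a fitted effect of over 55% in size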
#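 750 cells/well, RPMI + 5% FBS; 2 h settle, compound pin-transfer, 48 h at 37 degrees C. CellTiter-Glo 10 min RT, luminescence. Normalized to DMSO and media-only wells.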
# IL1B secr inh – qHTS for Inhibitors of Inflammasome Signaling: IL-1-beta AlphaLISA Primary Screen; activity change, % at 57.5 µM; THP-1 LPS/ATP IL-1B secretion, AlphaLISA, 16 h; stronger effect = lower value; actives 4.7% (n = 360,000); in the data active = activity change below about -50%; inconclusive = mostly about -30% to -49%
#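 THP-1 cells pretreated 1 hr with compounds (up to 57.5 uM final), then stimulated with LPS (250 ng/mL final) plus ATP (1.25 mM final); secreted IL-1B measured by AlphaLISA after 16 hr, decreased signal indicating inhibition.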
# HT1080 IDH1KD tx – qHTS for induction of synthetic lethality in tumor cells producing 2HG: qHTS for the HT-1080-IDH1KD cell line | HT-1080 IDH1 knockdown viability, ATP luminescence, 48 h | Potency, µM (highest dose often 46.1 µM), for inactives: at the top dose activity, negative = toxicity, hits mostly cytotoxic | actives 2% (n = 360,000);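 also: potency is read from the fitted curve at half-maximal effect; 0% = DMSO wells and -100% = cell-free medium wells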
#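 HT-1080-IDH1KD cells (IDH1 knocked down), 750/well in RPMI with 5% FBS, treated with compound 48 h at 37 degrees C. Viability by CellTiter-Glo luminescence, normalised to DMSO and no-cell wells; concentration-response curves classed.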
# TDP1 cell noCPT – qHTS for Inhibitors of human tyrosyl-DNA phosphodiesterase 1 (TDP1): qHTS in cells in absence of CPT; DT40 Tdp1-/- hTDP1 cells, no CPT, ATP luminescence, 48 h; Potency, µM (doses to about 46.2 µM), for the others: at the top dose activity change, negative = growth inhibition, usual class: inhibitors; actives 15% (n = 420,000); AID 686978, 2013; also: potency is read from the fitted curve at half-maximal effect; nearly all actives have a fitted effect of over 55% in size
#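 Cells were dispensed at 400 per well, compounds added by pin tool, plates incubated ≥48 hr at 37 °C, then CellTiter-Glo added for 30 min at room temperature before luminescence reading. Line: DT40 Tdp1-/- complemented with hTDP1; camptothecin omitted.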
# * = called active by the depositor; ? = inconclusive; / = no result given; ! = not confirmed by another sample; [ ] = another dose, or the depositor's remark. Most compounds without a hit are left out; they make up all but 19% or so of the library. Unless noted, calls follow the shape of the dose curve; as a rule, active = well fitted curve in the direction sought with a large enough effect; inconclusive = small, poorly fitted or top-dose-only effect, or another doubt; inactive = no such curve, though single readings can be large; an effect the other way counts as inactive or inconclusive. Unless noted, % is scaled to controls: 0 for no effect and ±100 for the full control effect.
SMILES,TDP1 cell CPT,HT1080NT lethal,IL1B secr inh,HT1080 IDH1KD tx,TDP1 cell noCPT
Clc1ccc(Br)c(-c2nc3ccccc3[nH]2)c1,0.5%,-1.6%,-15.2,-2.6%,-3.3%
O=C(NCC1CCN(c2ccc(S(=O)(=O)N3CCOCC3)cc2)CC1)c1ccc(Cl)cc1,14.6µM*,-15.1%,-75.0*,-12.0%,13µM*
CN1C(=O)Cc2cc(S(=O)(=O)CCC(=O)Nc3ccccc3)ccc21,8.2%,/,/,/,-1.8%
COc1ccccc1NC(=S)N(CCN1CCCCCC1)Cc1cccs1,?,-10.5%,-13.0,-7.0%,9.2µM*
CCN(C(=O)COC(=O)c1c(NC(C)=O)sc(C)c1C)c1c(N)n(Cc2ccccc2)c(=O)[nH]c1=O,5.6%,11.3%,14.1,-4.4%,?
Cc1ncc2c(c1CNS(=O)(=O)N(C)C)CCN(C(=O)/C=C/c1cccc(F)c1)C2,-12.4%[9.04 µM],/,/,/,-18.4%
CCN1C=C(Cc2ccccc2C)C2=C(C1)C(c1ccccc1C)C(C#N)=C(N)O2 (stereo unspecified),16.4µM*,?,?,?,20.6µM*
O=C1C=C(O)CC(c2ccc(Cl)c(Cl)c2)C1 (stereo unspecified),-4.1%,-2.9%,22.4,4.3%,6.1%
O=c1cc(/C=C/c2ccccc2)oc2ccccc12,16.4µM*,?,-11.2,?,?
COC(=O)Cn1c(=O)c2cccn2c2ccc(F)cc21,-19.1%,/,/,/,-18.1%
CC(=O)N1CCc2c(sc3c2c(=O)n(-c2ccccc2C)c(=O)n3CC(=O)c2ccccc2)C1,-1.9%,/,/,/,-22.7%
COc1ccc([N+](=O)[O-])cc1NC(=O)C1CCCN1S(=O)(=O)c1cccs1 (stereo unspecified),-1.2%,-17.0%,-18.0,-11.3%,?
Cc1sc2ncnc(SCc3ccco3)c2c1C,?,-0.1%,9.6,-6.0%,?
O=C(Cc1coc2cc(O)ccc12)NNC(=O)c1cccs1,-2.7%,1.3%,15.9,-11.8%,-21.8%
Cc1nc(C(=O)NCCO)cc2c1[nH]c1ccccc12,9.0%,-0.1%,-3.7,13.5%,-6.5%
CCCS(=O)(=O)NCc1c(C)ncc2c1CCN(C(=O)/C=C/c1ccccc1)C2,-9.2%[9.04 µM],/,/,/,-1.3%
C/C(=N/Nc1nc(C)cc(-c2ccccc2)n1)c1ccco1,20.6µM*,-6.2%,-10.6,?,?
CCN(CC)S(=O)(=O)c1ccc(OC)c(NC(=O)c2cc(=O)[nH]c3ccccc23)c1,0.6%,7.5%,10.5,7.5%,?
CC(C)Oc1ccccc1OC1(C)CCN(Cc2ccc(OC(F)(F)F)cc2)C1 (stereo unspecified),?,-7.9%,23.4,4.4%,?
O=C(Nc1c[nH]c(=O)[nH]c1=O)c1ccc([N+](=O)[O-])cc1,-0.7%,-4.6%,15.1,-0.3%,10.8%
O=C(CN1CCCC1)Nc1ccc(-c2nc3cc(NC(=O)CN4CCCC4)ccc3o2)cc1,18.4µM*,?,-55.9*,?,11.6µM*
CC(C)(C)c1ccc(-c2nnc(-c3ccccc3NC(=O)c3cccc(C(F)(F)F)c3)o2)cc1,4.3%,/,/,/,4.3%
CCN(Cc1ccccc1)S(=O)(=O)c1cc(C(=O)NC2CCCCCC2)ccc1OC,23.1µM*,-5.5%,-14.7,-0.7%,?
CC(C)n1c(SCC(=O)Nc2ccccc2)nc2c1c(=O)n(C)c(=O)n2C,?,-13.5%,-19.9,-11.4%,?
COc1ccccc1C1CC(=O)Nc2cc(C)c(C)cc21 (stereo unspecified),6.51µM*,?,40.3,6.51µM*,8.2µM*
SMILES,TDP1 cell CPT,HT1080NT lethal,IL1B secr inh,HT1080 IDH1KD tx,TDP1 cell noCPT
Cc1cc(C(=O)C(C)OC(=O)c2ccc(NC(=O)CC#N)cc2)c(C)n1-c1ccc(OC(F)F)cc1 (stereo unspecified),23.1µM*,-19.3%,?,25.9µM*,11.6µM*
CN(CC(=O)NCc1ccc(F)cc1)Cc1ccc(Br)cc1,-28.8%,-4.2%,-71.7*,-3.6%,?
O=C(c1ccc2c(c1)CCN2S(=O)(=O)c1ccc(Cl)cc1)N1CCN(c2ccccc2F)CC1,20.6µM*,/,/,/,16.4µM*
CCOC(=O)C1=C(C)N=C2SCCC(=O)N2C1c1cc(Br)ccc1OC (stereo unspecified),-5.2%,6.8%,-13.0,0.4%,-14.6%
CC(O)Cc1nsc(NC(=O)c2ccc(Br)o2)n1 (stereo unspecified),4.11µM*,4.3%,7.0,2.3%,2.31µM*
Cc1ccc(CNC(=O)[C@H]2C[C@@H]2[C@H](NP(=O)(c2ccccc2)c2ccccc2)c2ccccc2)o1,?,-8.8%,13.1,-0.2%,20.6µM*
Cc1ccc(-n2c(O)c(C=Nc3ccc4c(c3)OCO4)c3ccccc3c2=O)cc1C,7.31µM*,11.6%,25.0,-13.6%,?
CC(=O)/C=C/c1ccccc1Oc1c(F)c(F)nc(F)c1F,?,?,-27.4,?,25.9µM*
OCCN1CCOCCOc2ccccc2OCCOCC1,2.8%,13.4%,48.0,10.7%,-0.1%
O=C(NCc1ccccc1Cl)C1CCC(CNS(=O)(=O)c2ccc(Cl)cc2)CC1 (stereo unspecified),-27.9%,/,/,/,-12.5%
COc1ccc(NC(=O)c2ccc3c(=O)n(-c4ccc(OC)cc4OC)c(=S)[nH]c3c2)c(OC)c1,23.1µM*,0.3%,-11.0,-4.0%,20.6µM*
Cc1ccc(NC(=O)Cn2cc(S(=O)(=O)c3ccc(F)cc3)c(=O)c3cc(F)ccc32)cc1,?,-1.2%,-7.7,-1.5%,-36.1%
COc1ccc(Cn2c(CNS(=O)(=O)c3ccc(C)c(C)c3)nc3cccnc32)cc1,-25.9%,/,/,/,-24.6%
OCC[C@H]1C[C@@H](O)[C@H](O)[C@]2(Cc3ccccc3CO2)O1,10.9%,19.0%,4.7,7.0%,17.5%
Cc1c(C(=O)Nc2ccc3c(c2)OCCO3)sc2nc(-c3ccccc3)cn12,8.2µM*,?,-91.6*,?,5.8µM*
N#Cc1ccccc1NC(=O)c1ccc2c(Cl)c3c(nc2c1)CCCC3,?,7.1%,/,14.7%,?
O=S(=O)(Cc1ccccc1)c1cnc2ccccc2n1,16.4µM*,?,-89.1*,?,16.4µM*
C(=C\c1ccccc1)/CN1CCN(C(c2cccc3ccccc23)c2nnnn2C2CCCC2)CC1 (stereo unspecified),20.6µM*,?,?,?,9.2µM*
Cc1ccc(CN2CCN(Cc3c[nH]c4ccccc34)CC2CCO)o1 (stereo unspecified),7.31µM*,-26.1%,-0.1,-0.3%,?
NS(=O)(=O)c1ccc(Sc2nc3ccccc3s2)c([N+](=O)[O-])c1,9.2µM*,?,-99.2*,7.31µM*,10.3µM*
COc1ccc(NC(=O)Cn2cc(S(=O)(=O)c3ccccc3)c(=O)c3cc(C)ccc32)cc1Cl,-4.4%,/,/,/,2.2%
